This is part of a sample that, as a whole, favours compounds with a hit. Of some 79,000 tested, about 15% had one in any assay. The source made the active and inactive calls. No stated cut-off is given here; in the data, active means growth inhibition above about 70%; inactive means the rest.
Key:
[1] = NCI Yeast Anticancer Drug Screen. Data for the rad50 strain (AID 155);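 further: 0% = growth of vehicle-only cultures of the same strain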; conditions: S. cerevisiae rad50 strain growth inhibition; at 50.0 µM; stronger effect = higher value
In short: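 Growth of the mutant yeast was measured after compound exposure and referenced to vehicle-treated cultures.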

[2] = NCI Yeast Anticancer Drug Screen. Data for the mec2-1 strain (AID 157); conditions: S. cerevisiae mec2-1 strain, at 50.0 µM, stronger effect = higher value
In short: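 Each compound was tested on mec2-1 yeast, a strain altered in DNA damage repair or cell cycle control. Growth inhibition is reported relative to vehicle.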

[3] = NCI Yeast Anticancer Drug Screen. Data for the sgs1 mgt1 strain (AID 161);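 further: 0% = growth of cultures given vehicle only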; conditions: S. cerevisiae sgs1 mgt1 strain, at 50.0 µM, stronger effect = higher value
In short: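 Mutant yeast exposed to compound; growth scored against vehicle-only wells.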

[4] = NCI Yeast Anticancer Drug Screen. Data for the cln2 rad14 strain (AID 165);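 further: 0% = growth equal to vehicle treated cultures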; conditions: S. cerevisiae cln2 rad14 strain, at 50.0 µM, stronger effect = higher value
In short: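 Test compounds were added to cln2 rad14 yeast cultures; inhibition of growth was then determined by comparison with vehicle treatment.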

[5] = NCI Yeast Anticancer Drug Screen. Data for the bub3 strain (AID 167); conditions: S. cerevisiae bub3 mutant strain, at 50.0 µM, stronger effect = higher value
In short: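 Whole-cell yeast assay. The mutant strain was incubated with compounds, and growth inhibition was determined by comparison with vehicle-treated cells.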

[6] = NCI Yeast Anticancer Drug Screen. Data for the mlh1 rad18 strain (AID 175); conditions: S. cerevisiae mlh1 rad18 strain growth inhibition; at 50.0 µM; stronger effect = higher value
In short: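 Inhibition values reflect reduced growth of mutant yeast versus vehicle-treated controls following compound exposure; the mutations affect DNA damage repair.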

Measured: growth inhibition

CC([C@H]1CC[C@H]2[C@@H]3CC=C4C[C@@H](O)CC[C@]4(C)[C@H]3CC[C@]12C)C(O)(c1ccccc1)c1ccccc1 (stereo partly drawn)
inactive: [1] 40.9% | [2] 19.8% | [3] 43.4% | [4] 37.6% | [5] 23.4% | [6] 25.2%

Cc1nc(C)c(N2CCN(C#N)CC2)c(=O)[nH]1
inactive: [1] -52.6% | [2] -23.6% | [3] -29.1% | [4] 0.35% | [5] -11.7% | [6] -40.2%

S=c1nc[nH]c2c1ncn2Cc1ccccc1
inactive: [1] 5.55% | [2] 4.25% | [3] -14.3% | [4] 1.3% | [5] 4.9% | [6] 2.35%

CC(C)NC(=O)NCCc1c[nH]c2ccccc12
inactive: [1] -49.9% | [2] -11.8% | [3] 1.85% | [4] 6.95% | [5] 16.2% | [6] -13.2%

O=c1c2ccccc2[nH]c2ccc(Br)cc12
inactive: [1] 8.25% | [2] 2.2% | [3] 3.8% | [4] -6.1% | [5] 2.95% | [6] 17.8%

Oc1c(Br)cc(Br)cc1/C=N/N=C/c1cc(Br)cc(Br)c1O
inactive: [1] -6.7% | [2] -20% | [3] -15.9% | [4] 0.2% | [5] -8.5% | [6] 7.5%

BrCc1cccc2cccc(CBr)c12
inactive: [1] -5.35% | [2] 17.4% | [3] 10.4% | [4] -10.5% | [5] 9.05% | [6] 2.65%

O=C1Cc2ccccc2NC(c2ccccc2)C1S(=O)(=O)c1ccccc1 (stereo not drawn)
inactive: [1] 7.05% | [2] 4.35% | [3] 9.3% | [4] -2.15% | [5] -0.05% | [6] 19.6%

CC(c1ccccc1)C(O)S(=O)(=O)O (stereo not drawn)
inactive: [1] 6.95% | [2] 3.7% | [3] 7.35% | [4] -5.05% | [5] 17.3% | [6] -0.35%

c1ccc2c(CN3CCN(Cc4c[nH]c5ccccc45)CC3)c[nH]c2c1
inactive: [1] 17.1% | [2] -8.75% | [3] -14.5% | [4] -13.8% | [5] -2.8% | [6] -21.9%

O=C1C(c2ccccc2)=C(c2ccccc2)c2ccccc21
inactive: [1] -8.2% | [2] 19.6% | [3] 21% | [4] -18.4% | [5] 32% | [6] 14.4%

COc1cc(/C=C(\C)c2ccc3c(c2)OCO3)cc(OC)c1OC
inactive: [1] 15% | [2] 12.6% | [3] 35% | [4] 5.15% | [5] 12.8% | [6] -5.85%

COc1cc(OC)c(C2c3cc4c(cc3OC(C)(N3CCCC3)C2C)OCO4)c(OC)c1 (stereo not drawn)
inactive: [1] 4.5% | [2] 14.6% | [3] 5.25% | [4] -8.65% | [5] 9.45% | [6] 20.3%

O=C(c1ccccc1)c1ccc2c(c1)-c1ccccc1-2
inactive: [1] 7.3% | [2] -7% | [3] 15.1% | [4] -21.1% | [5] 12.8% | [6] 12.8%

CCC1(c2ccccc2)SCC(=O)NC1=O (stereo not drawn)
inactive: [1] 21.1% | [2] 4.5% | [3] 12.8% | [4] 10.8% | [5] 18.4% | [6] 6.95%

O=C1CCNC(=O)N1
inactive: [1] 33.7% | [2] -7.35% | [3] 4.75% | [4] 21.1% | [5] -10.2% | [6] 23.4%

O=c1c2ccccc2nnn1O
inactive: [1] 12.8% | [2] 0.2% | [3] 4.55% | [4] -23.1% | [5] -5.95% | [6] 6.45%

CCCCC1(CCS)C(=O)NC(=Nc2ccccc2)NC1=O (stereo not drawn)
inactive: [1] -0.95% | [2] -3.95% | [3] 11.8% | [4] -37.3% | [5] 22.7% | [6] -11.8%

CC(=O)NC(CCCc1ccccc1)C(=O)O (stereo not drawn)
inactive: [1] 7.65% | [2] 9% | [3] -17.1% | [4] -23.1% | [5] 2.45% | [6] -18.9%

CCCCCC/C(=C\c1ccc(O)cc1)C(=O)O
inactive: [1] 17.6% | [2] 36.1% | [3] 32.8% | [4] 47.9% | [5] 39.6% | [6] 41.8%

C1CCC2C(C1)CCCC2NC1=NCCO1 (stereo not drawn)
inactive: [1] 1.75% | [2] -23.7% | [3] 7.85% | [4] 12.8% | [5] -1.1% | [6] 12.3%

CC(=O)C(N)=NCc1ccccc1
inactive: [1] 10.2% | [2] 2.7% | [3] -10.7% | [4] 4.6% | [5] 25.8% | [6] 10.8%

CCCc1c(O)cccc1O
inactive: [1] 13.8% | [2] 6.55% | [3] 16.9% | [4] 0.9% | [5] -5.55% | [6] 11%

Cc1ccc(SC(=O)Cc2ccc([N+](=O)[O-])cc2)cc1
active: [1] 96.6% | [2] 98% | [3] 98.2% | [4] 88.3% | [5] 96.2% | [6] 96.8%

N#Cc1ccc(Sc2ccccc2)cc1C#N
inactive: [1] 12.8% | [2] -8.7% | [3] 24.4% | [4] 10.2% | [5] 24.9% | [6] 0.6%

Cc1cc(C)c(C)c(CN)c1C
inactive: [1] -20% | [2] -5.85% | [3] -9.35% | [4] 7.8% | [5] 13.7% | [6] -3%

COc1ccc(C2S/C(=C\c3cccc(O)c3)C(=O)N2NC(=O)Cc2ccccc2)cc1 (stereo not drawn)
inactive: [1] -15.3% | [2] -34.5% | [3] -6.2% | [4] -46.5% | [5] -1.2% | [6] 10.9%

Cn1cc(C(C)(c2ccccc2)c2cn(C)c3ccccc23)c2ccccc21
inactive: [1] -13.8% | [2] -6% | [3] -4.25% | [4] -24.2% | [5] -5.6% | [6] -11%

CC1=CC(=O)C(C(C)C)=CC1=Nc1ccc(N(C)C)cc1
inactive: [1] -24.9% | [2] -26.3% | [3] -12.4% | [4] -33% | [5] 42.4% | [6] -12.3%

CC1=NN2C(c3ccc(Cl)cc3)=CSC2=NC(C)(C)C1
inactive: [1] 16.6% | [2] -16.9% | [3] -3.1% | [4] 5.8% | [5] -8.6% | [6] -13.2%

O=C(Cc1nc2ccc(C(=O)c3ccccc3)cc2[nH]c1=O)C(=O)Nc1nc2ccccc2[nH]1
inactive: [1] -23.1% | [2] 19.3% | [3] -4.05% | [4] -17.9% | [5] -4.25% | [6] 9.5%

CCCCCCCOCC(=O)O
inactive: [1] 10% | [2] -5.8% | [3] 3.6% | [4] -30.2% | [5] 1.25% | [6] 17.6%

CCCCNCC(=O)Nc1ccc(C(=O)OC(C)C)cc1
inactive: [1] -1.9% | [2] -18.1% | [3] -5.95% | [4] -35.3% | [5] 10.8% | [6] -1.75%

CCCCCCCCCCCCCC(=O)N(CCCCCCCCC)CC(O)C(O)C(OC1OC(CO)C(O)C(O)C1O)C(O)CO (stereo not drawn)
inactive: [1] -13.8% | [2] -41.4% | [3] -17.4% | [4] -28.4% | [5] -49.1% | [6] -56.5%

CC(C)(OC(=O)Nc1ccccc1)c1ccc([N+](=O)[O-])cc1
inactive: [1] -5% | [2] 9.1% | [3] 13.2% | [4] -25.5% | [5] -22.7% | [6] -4.45%

Cc1cc(C)c(S(N)(=O)=O)c(C)c1
inactive: [1] -1.2% | [2] -16.6% | [3] -28.2% | [4] -5.4% | [5] -15.1% | [6] -0.8%

CCOC(=O)C1(C(=O)OCC)OC(=O)NC2=C1CCCC2
inactive: [1] -13.3% | [2] -29.1% | [3] -8.6% | [4] -15.7% | [5] -1.95% | [6] -23.9%

Cc1ccc(S(=O)(=O)NNS(=O)(=O)c2ccc(C)cc2)cc1
inactive: [1] 5% | [2] 9.6% | [3] 26.9% | [4] -5.95% | [5] 12.7% | [6] 17.2%

— PubChem BioAssay (NCI)
